Rows were chosen to be rich in hits. Some 6.3% of all compounds tested hit in one or more screens of this group.
tim10-1 inh – growth inhibitors of tim10-1 mutant yeast, primary screen, luminescence, uHTS | S. cerevisiae tim10-1 ts strain growth, BacTiter-Glo, 24 h | inhibition, % at 20 µM | hit rate 2.2% among 330,000;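 active = inhibition of at least 40%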;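 note: mutant grown at 25 °C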
TIM10 inh – growth inhibitors of isogenic TIM10 control yeast, primary screen, counter-screen for tim10-1 yeast inhibitor project, luminescence, uHTS; S. cerevisiae TIM10 strain growth, BacTiter-Glo luminescence, 24 h; inhibition, % at 10 µM; hit rate 1.4% among 330,000;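 active = inhibition of 40% or more at the single tested concentration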;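 note: wild-type TIM10 isogenic control strain grown at permissive 25 °C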
MPTP inh – mitochondrial permeability transition pore inhibitors, primary screen, biochemical, isolated mouse mitochondria, absorbance; hit rate 1.4% among 360,000; Ca2+ swelling absorbance, 30 min; AID 602449, 2012; inhibition, % at 10 µM;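 active = inhibition of 50% or more, scaled per plate between neutral and stimulator controls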
Mdm2-MdmX inh – inhibitors of human Mdm2-MdmX association, primary screen, cell-based, luminescence, split luciferase, SaOS-2, uHTS; AID 485346, 2010; inhibition, % at 8 µM; Protein Mdm4 (Homo sapiens) + E3 ubiquitin-protein ligase Mdm2 (Homo sapiens), …; SaOS-2 split-luciferase Mdm2/MdmX complementation; hit rate 3% among 330,000;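 active = inhibition of at least 50% at 8 µM in the primary screen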
Target sequence (O15151 whole entry, looked up): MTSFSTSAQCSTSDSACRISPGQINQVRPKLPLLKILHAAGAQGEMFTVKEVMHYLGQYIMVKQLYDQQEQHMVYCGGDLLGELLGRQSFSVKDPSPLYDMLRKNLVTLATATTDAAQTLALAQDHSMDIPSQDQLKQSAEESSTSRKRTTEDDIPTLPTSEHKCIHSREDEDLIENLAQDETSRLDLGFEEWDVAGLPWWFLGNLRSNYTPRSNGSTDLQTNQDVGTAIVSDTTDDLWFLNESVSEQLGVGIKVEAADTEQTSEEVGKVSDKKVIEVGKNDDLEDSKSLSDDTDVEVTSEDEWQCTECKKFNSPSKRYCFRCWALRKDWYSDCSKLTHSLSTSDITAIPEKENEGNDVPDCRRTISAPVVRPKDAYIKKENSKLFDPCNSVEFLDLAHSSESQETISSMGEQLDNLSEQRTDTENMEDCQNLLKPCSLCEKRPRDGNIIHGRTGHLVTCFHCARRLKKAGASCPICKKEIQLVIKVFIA
Target sequence (Q00987 whole entry, looked up): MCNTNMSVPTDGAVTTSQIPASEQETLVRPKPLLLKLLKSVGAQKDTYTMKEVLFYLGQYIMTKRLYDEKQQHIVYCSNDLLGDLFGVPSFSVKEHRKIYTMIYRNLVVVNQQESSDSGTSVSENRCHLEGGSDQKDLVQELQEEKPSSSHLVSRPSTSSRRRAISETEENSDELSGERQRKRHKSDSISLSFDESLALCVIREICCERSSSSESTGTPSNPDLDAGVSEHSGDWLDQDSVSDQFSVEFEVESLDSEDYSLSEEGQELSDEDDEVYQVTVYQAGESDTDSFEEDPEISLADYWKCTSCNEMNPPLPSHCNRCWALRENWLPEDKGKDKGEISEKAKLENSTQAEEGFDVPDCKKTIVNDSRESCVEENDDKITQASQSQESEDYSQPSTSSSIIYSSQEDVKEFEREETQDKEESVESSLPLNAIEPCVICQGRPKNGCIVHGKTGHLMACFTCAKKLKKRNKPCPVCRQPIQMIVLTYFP
tim23-1 inh – growth inhibitors of tim23-1 mutant yeast, primary screen, luminescence, uHTS | S. cerevisiae tim23-1 growth, BacTiter-Glo luminescence, 24 h | inhibition, % at 20 µM | hit rate 1.3% among 330,000 | AID 463212, 2010;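 active = growth inhibition of the mutant yeast at or above 50%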;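 note: temperature-sensitive mutant grown at 25 °C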
Rh123 counter – fluorescence retest of MPTP screen hits in isolated mitochondria, single concentration; shares compounds with MPTP inh; membrane potential, Rhodamine 123 fluorescence; inhibition, % at 10 µM; hit rate 78% among 5,000; AID 624504, 2012; in the data active = inhibition above about 22%
MPTP abs DR – mitochondrial permeability transition pore inhibitors, dose response, biochemical, absorbance, uHTS hits. shares compounds with MPTP inh. isolated mitochondria swelling. IC50, µM. hit rate 58% among 780. AID 651561, 2012; in the data active = IC50 below about 20 µM
MPTP cs DR – fluorescent counter-screen in isolated mitochondria, dose response, counter-screen for MPTP inhibitor project, biochemical, fluorescence, uHTS hits. shares compounds with MPTP inh. isolated mitochondria counterscreen, fluorescence read-out. IC50, µM. hit rate 49% among 780; in the data active = IC50 below about 80 µM
Of the large screens only hits and unclear results are named; the others gave an inactive call (follow-up assays come after a bar, where shown).

C[C@H]1c2cccc(O)c2C(O)=C2C(=O)[C@]3(O)C(O)=C(C(N)=O)C(=O)[C@@H](N(C)C)[C@@H]3[C@@H](O)[C@@H]21	MPTP inh 79.9 | Rh123 counter inactive
O=C(CNCc1ccccc1)Nc1ccc(Oc2ccccc2)cc1	MPTP inh 66.2 | Rh123 counter inactive | MPTP abs DR inactive | MPTP cs DR 42.6
Cc1sc2ncnc(N3CCC(C(=O)N4CC(C)SC4=Nc4ccc(Cl)cc4)CC3)c2c1C (configuration not stated)	none (no result: tim10-1 inh, TIM10 inh, Mdm2-MdmX inh, tim23-1 inh)
CCN1C(=O)CC(N2CCC(C(=O)OC)CC2)C1=O (configuration not stated)	none
Cc1ccc(C2=NC(=O)/C(=C/c3cc(O)c(O)c(Br)c3)S2)cc1	MPTP inh 114 | Rh123 counter 36
c1coc(CNc2c3c(nc4ncnn24)CCC3)c1	none
Cc1ccc(S(=O)(=O)NCc2ccc(C(=O)NCCN(Cc3ccccc3)C(C)C)cc2)cc1	MPTP inh 51 | Rh123 counter 71
Oc1ccccc1C=NNC(=S)NN=Cc1ccccc1O	MPTP inh 90.2 (no result: tim10-1 inh, TIM10 inh, Mdm2-MdmX inh, tim23-1 inh) | Rh123 counter 66.8
Cn1ncc2c(=S)nc(Cl)[nH]c21	none (no result: tim10-1 inh, TIM10 inh, Mdm2-MdmX inh, tim23-1 inh)
C[C@@]12C(=O)Nc3ccc(Br)cc3C(=O)N1[C@H]1c3cc(Br)ccc3OC[C@@H]1[C@@H]2c1ccccc1	none
COc1ccc(NC(=O)COc2ccc(N(C)S(=O)(=O)c3ccc(Cl)cc3)cc2)cc1OC	MPTP inh 76 | Rh123 counter 90
O=C1CSC(=S)N1/N=C/c1cc(Br)c(O)c(Br)c1	MPTP inh 83.2 (no result: tim10-1 inh, TIM10 inh, Mdm2-MdmX inh, tim23-1 inh) | Rh123 counter 66.1
CCc1nc2ccc(C(=O)N(CC)CCN(C)C)cn2c1N(C)C(=O)C1CCCCC1	none (no result: tim10-1 inh, TIM10 inh, Mdm2-MdmX inh, tim23-1 inh)
COc1cc(NC(=O)c2cc(C)on2)cc(C(=O)Nc2cccc(C(F)(F)F)c2)c1	none
CN(C)CCN=Cc1c(O)n(Cc2ccccc2)c(=O)c2ccccc12	none
COc1ccccc1Nc1nc(NCc2ccco2)c2ccccc2n1	MPTP inh 71 | Rh123 counter 84
Nc1ncnc2c1ccn2[C@H]1CN(Cc2ccc(Cl)cc2)C[C@@H](CO)O1	none (no result: tim10-1 inh, TIM10 inh, Mdm2-MdmX inh, tim23-1 inh)
Cc1[nH]n(-c2ccccc2)c(=O)c1C(=O)c1ccc([N+](=O)[O-])cc1	none
COc1ccc(-c2sc3ccccc3c2-c2cc(OC)ccc2C=O)cc1	none (no result: tim10-1 inh, TIM10 inh, Mdm2-MdmX inh, tim23-1 inh)
C#CCn1cc2c(c1-c1ccccc1)c(=O)n(C)c(=O)n2C	none (no result: tim10-1 inh, TIM10 inh, Mdm2-MdmX inh, tim23-1 inh)
CC(Cc1cccs1)NC(=O)Nc1ccc([N+](=O)[O-])cc1 (configuration not stated)	MPTP inh 86 | Rh123 counter 91
CCOC(=O)[C@H]1[C@H]2COc3ccc(C)cc3[C@@H]2N2C(=O)c3ccc(Cl)cc3NC(=O)[C@@]12C	none
O=C(Nc1ccc(N2CCCC2)c(Cl)c1)c1ccc([N+](=O)[O-])cc1	MPTP inh 76.4 | Rh123 counter 75.6
Cc1ccc(NC(=O)Nc2nc3ccc(S(C)(=O)=O)cc3s2)cc1	MPTP inh 65 | Rh123 counter 70
[O-]/C(=C(\C(=S)Nc1ccc(SC(F)F)cc1)[n+]1cccc(CO)c1)c1ccc(Cl)s1	MPTP inh 100.9 | Rh123 counter 85.1
COc1ccc(CN2C(=O)C(CC(=O)NCCc3ccccn3)CC(C(=O)N(C)C)=C2C)cc1 (configuration not stated)	none (no result: tim10-1 inh, TIM10 inh, Mdm2-MdmX inh, tim23-1 inh)
CC(=O)c1ccc(Nc2nc(=O)c3cccnc3s2)cc1	none
COCCCNC(=O)C[C@H]1C[C@H](C(=O)N2CCOCC2)[C@@]2(CCC3CCCC3)c3[nH]c4cc(-c5ccco5)ccc4c3CCN2C1=O	none
CCN(C(=O)COC(=O)CCOc1cc(C)ccc1C)c1c(N)n(Cc2ccccc2)c(=O)[nH]c1=O	none (no result: tim10-1 inh, TIM10 inh, Mdm2-MdmX inh, tim23-1 inh)
Cc1ccc2c(c1)c1c3n2CCN(C(=O)CN2CCN(C)CC2)C3CCC1 (configuration not stated)	MPTP inh 75 | Rh123 counter inactive | MPTP abs DR 20 | MPTP cs DR inactive
Nc1ncnc2c1ncn2[C@@H]1O[C@H](CNC(=O)[C@@H]2CCCN2S(=O)(=O)c2ccc(F)cc2)[C@@H](O)[C@H]1O	none
CN1CCN(c2ccc(NC(=O)c3cccc(OCc4ccccc4)c3)cc2)CC1	MPTP inh 107.0 | Rh123 counter inactive | MPTP abs DR 6.58 | MPTP cs DR inactive
O=S(=O)(NCC(Nc1ccccc1)c1ccccc1)c1ccc(Cl)cc1 (configuration not stated)	MPTP inh 52 | Rh123 counter 74
CO/N=C/C(C#N)c1ncc(C(F)(F)F)cc1Cl (configuration not stated)	MPTP inh 99 | Rh123 counter 92
Cc1c(C)n(Cc2ccccc2)c2ncnc(Cl)c12	MPTP inh 56 | Rh123 counter 65
O=C1c2cccc(OCc3ccc(F)cc3)c2CCN1Cc1ccc(F)cc1	MPTP inh 79 | Rh123 counter 83
Cc1ccc(NC(=O)CSc2ccccc2NC(=O)c2cccc(Cl)c2)cc1Cl	MPTP inh 80.1 | Rh123 counter inactive | MPTP abs DR inactive | MPTP cs DR 6.32
CC1(C(=O)Nc2cnc3ccccc3c2)CCN1C(=O)c1ccccc1CCc1ccccc1 (configuration not stated)	none (no result: tim10-1 inh, TIM10 inh, Mdm2-MdmX inh, tim23-1 inh)
COC(=O)/C(=C\c1ccc(O)cc1)c1nc2ccccc2[nH]1	none
CO/N=C/C(c1ncc(C(F)(F)F)cc1Cl)S(=O)(=O)c1ccccc1 (configuration not stated)	none
O=C(Nc1ccc(Cl)cc1)Nc1nnc(CSc2ccc(Cl)cc2)s1	MPTP inh 85.1 | Rh123 counter 63.2
C=C(C)[C@@H]1CC=C(CN2CCC(N3CCC(C(=O)N4CCCC4)CC3)CC2)CC1	MPTP inh 83.2 | Rh123 counter 46.8
O=C1NN=C(c2ccccc2)CC1c1c[nH]c2ccccc12 (configuration not stated)	none
CC1(C)C(=O)OC(c2cc(Br)ccc2O)C(C)(C)C1=O (configuration not stated)	MPTP inh 82 | Rh123 counter 89
O=C(NCCNC(=O)c1cc(OCC(F)(F)F)ccc1OCC(F)(F)F)Nc1ccc(OC(F)(F)F)cc1	MPTP inh 80.1 | Rh123 counter 83.9
CCc1nnc(NS(=O)(=O)c2ccc(NC(=S)NC(=O)/C=C/c3ccc(F)cc3)cc2)s1	MPTP inh 53 | Rh123 counter 40
Cc1cc(C)c2c(CN3CCN(c4ccccc4F)CC3)cc(=O)oc2c1	none (no result: tim10-1 inh, TIM10 inh, Mdm2-MdmX inh, tim23-1 inh)

Source: PubChem BioAssay
